Sampled rows, rich in hits. Any-hit rate of the full collection: about 5.2%.
PLK1 PBD block – PLK1 (human) polo-box domain binding inhibition. Plk1 PBD binding of FITC phosphopeptide, fluorescence polarization. Potency, µM, for inactives: max response, negative = inhibition, actives largely listed as inhibitors. hit rate 2.8% among 360,000. AID 720504; note: series mostly up to about 57 µM; nearly all actives have a fitted effect of over 65% in size
Target sequence (P53350 whole entry, looked up, the tested form may be a part): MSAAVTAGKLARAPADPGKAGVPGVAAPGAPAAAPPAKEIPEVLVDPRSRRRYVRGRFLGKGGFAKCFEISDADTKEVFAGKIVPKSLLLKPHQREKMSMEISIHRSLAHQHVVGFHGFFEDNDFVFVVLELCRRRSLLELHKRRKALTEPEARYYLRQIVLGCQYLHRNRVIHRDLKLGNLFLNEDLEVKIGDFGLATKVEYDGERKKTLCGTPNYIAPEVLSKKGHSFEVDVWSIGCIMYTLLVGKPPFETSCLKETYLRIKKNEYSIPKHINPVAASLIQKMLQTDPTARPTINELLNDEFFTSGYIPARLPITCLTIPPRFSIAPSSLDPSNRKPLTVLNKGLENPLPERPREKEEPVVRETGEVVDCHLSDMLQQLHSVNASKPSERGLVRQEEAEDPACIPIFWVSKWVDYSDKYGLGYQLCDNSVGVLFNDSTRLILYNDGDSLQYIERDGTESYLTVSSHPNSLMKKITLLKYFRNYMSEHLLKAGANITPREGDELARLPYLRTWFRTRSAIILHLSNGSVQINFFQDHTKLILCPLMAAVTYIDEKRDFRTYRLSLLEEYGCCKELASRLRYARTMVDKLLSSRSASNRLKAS
VDR inh – vitamin D3 receptor (human) inhibition | hit rate 0.93% among 400,000 | Potency, µM, inactives show max response, negative = inhibition, actives largely listed as inhibitors | P11473 | VDR-SRC2-3 peptide fluorescence polarization, 2 h
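Measured by FP: displacement of SRC2-3 coactivator peptide from VDR by library compounds, following a two-hour ambient incubation.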
TrxR1 substrate – rat thioredoxin reductase 1 substrate activity; AID 588456; purified TrxR1 substrate turnover, NADPH consumption readout; Potency, µM (doses to about 114 µM), inactives show at the top dose activity change, negative = substrate turnover; hit rate 0.01% among 390,000; O89049; note: nearly all actives have a fitted effect of over 50% in size
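Rat TrxR1, dispensed at 90 nM, was prereduced with 400 uM NADPH (final) for 5 min at ~22 deg C, then incubated with compound 15 min before 400 uM selenite. A first-read NADPH fluorescence drop versus no-compound background flagged substrates.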
Sfp inh – Sfp phosphopantetheinyl transferase inhibition; Potency, µM, for inactives: largest response in the series, negative = inhibition, actives largely listed as inhibitors; Q9F4F7; Biochemical Sfp PPTase activity, qHTS; hit rate 3.5% among 310,000; AID 1490;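 note: the enzyme is Sfp with the accession as filed and its product quenches rhodamine fluorescence; 0% = enzyme reaction without inhibitor and -100% = no enzyme wells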
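Reaction rates are the 30-min fluorescence difference (ex 525, em 598 nm) in wells containing 15 nM Sfp, 5 uM rhodamine-CoA and 12.5 uM BHQ-2-YbbR at pH 7.6 with 10 mM MgCl2.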
TrxR1 inh – inhibitors of rat thioredoxin reductase 1. O89049. recombinant rTrxR1, NADPH fluorescence consumption, selenite substrate. Potency, µM (top dose mostly 114 µM), for the others: at the highest dose activity change, negative = inhibition, most hits filed as inhibitors. hit rate 1% among 390,000. AID 588453; note: nearly all actives have a fitted effect of over 65% in size
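Rat TrxR1 (90 nM in the dispensed reagent) was pre-reduced with 400 uM NADPH for 5 min at room temperature, then incubated with compound for 15 min. After 400 uM selenite was added, NADPH fluorescence (Ex 340/Em 450 nm) was followed for 8 min.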
IDH1 R132H inh – human IDH1 R132H inhibition; O75874; IDH1-R132H enzyme, NADPH consumption, diaphorase/resazurin fluorescence; Potency, µM (series often up to 76.6 µM), for inactives: top-dose activity change, negative = inhibition, hits mostly inhibitors; hit rate 0.093% among 390,000; note: nearly all actives have a fitted effect of over 65% in size
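IDH1-R132H (0.5 ug/mL) preincubated 30 min with compound, then NADPH (0.016 mM) and alpha-KG (2 mM) added; 80 min at RT, pH 7.5. Remaining NADPH coupled via diaphorase/resazurin to fluorescence (540/590 nm); concentration-response curves normalized to no-enzyme control.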
Active calls of the source: *; ! = a repeat was not active; [ ] = another dose, or the depositor's remark. Calls come from the whole dose curve; as a rule, active = well fitted curve in the direction sought with a large enough effect; inconclusive = small, poorly fitted or top-dose-only effect, or another doubt; inactive = no such curve, though single readings can be large; an effect the other way counts as inactive or inconclusive. Unless noted, % is set by controls: 0 for no effect and ±100 for the full control effect; potency is the fitted concentration of half-maximal effect.

CCSc1ncc(Cl)c(C(=O)Nc2sc3c(c2C(=O)NCCOC)CCCC3)n1 was read as TrxR1 substrate -4.3% and TrxR1 inh 10.3%.
For O=S(=O)(Nc1ccc(O)c2ccccc12)c1cccs1 the results were PLK1 PBD block 11.9µM*, VDR inh inconclusive, TrxR1 substrate 1.5%[57.1 µM], Sfp inh inconclusive, TrxR1 inh inconclusive and IDH1 R132H inh 21.9%.
`C[C@@H]1CN([C@@H](C)CO)S(=O)(=O)c2ccc(Br)cc2O[C@@H]1CN(C)S(=O)(=O)c1cn(C)cn1` gave PLK1 PBD block -0.8% and IDH1 R132H inh -1.2%.
Screening O=C(Oc1ccc(C(=S)N2CCCCC2)cc1)c1ccccc1 returned PLK1 PBD block inconclusive, VDR inh 0.7%, TrxR1 substrate -8.6%[57.1 µM], Sfp inh 22.4µM*, TrxR1 inh -10.1%[57.1 µM] and IDH1 R132H inh 0.0%.
For COC(=O)C1=C[C@@H](C(=O)OC)[C@@H]2C3=C(C(=O)C2(C)C)[C@H](C)n2c(=O)n(-c4ccccc4)c(=O)n2[C@@H]3C1 the results were PLK1 PBD block -12.6%, VDR inh inconclusive, TrxR1 substrate 10.4%, Sfp inh 2.5%, TrxR1 inh 56.2µM* and IDH1 R132H inh 15.2%.
O=C(CCC1CCCC1)N1CCN(C(=O)c2ccco2)CC1 was read as PLK1 PBD block 23.8µM*, VDR inh -6.0%, TrxR1 substrate 7.6%[57.1 µM], Sfp inh -10.4%, TrxR1 inh 8.4%[57.1 µM] and IDH1 R132H inh 1.4%.
`CC(C)CN(C(=O)CSc1nnc2c(Cl)cc(C(F)(F)F)cn12)C1CCS(=O)(=O)C1` (stereo not drawn) gave PLK1 PBD block 26.7µM*, VDR inh 11.3%, TrxR1 substrate 6.7%, Sfp inh 2.4%, TrxR1 inh 10.7%[57.1 µM] and IDH1 R132H inh 2.3%.
`COc1ccc2nc(SC(C)C(=O)NC3CCCC3)[nH]c2c1` (stereo not drawn) gave PLK1 PBD block 4.0%, VDR inh -3.4%, TrxR1 substrate 1.9%[57.1 µM], TrxR1 inh 5.1%[57.1 µM] and IDH1 R132H inh 4.9%.
Screening O=C(c1ccc[nH]1)N1O[C@@H]2C=C[C@H]1C2 returned PLK1 PBD block -4.1%, VDR inh -21.4%, TrxR1 substrate 2.2%, TrxR1 inh -34.1% and IDH1 R132H inh -2.1%.
Screening Cc1ccc(NC(=O)Cn2c(CCC(=O)O)ccc2-c2cccs2)cc1 returned PLK1 PBD block -9.9%, VDR inh 1.0%, TrxR1 substrate 10.0%, Sfp inh 25.1µM*, TrxR1 inh inconclusive and IDH1 R132H inh -13.9%.
Screening CNC(=O)c1ccc(-c2sc3nc(N4CCOCC4)c4c(c3c2N)CC(C)(C)OC4)o1 returned PLK1 PBD block -13.0%, VDR inh -10.1%, TrxR1 substrate 93.5%, Sfp inh 79.4µM*, TrxR1 inh -9.7% and IDH1 R132H inh 7.2%.
Screening CC(=O)N1c2ccc(S(=O)(=O)N3CCC(C(=O)Nc4ncccc4C)CC3)cc2CC1C (stereo not drawn) returned PLK1 PBD block -22.0%, VDR inh -14.9%, TrxR1 substrate -10.5%[57.1 µM], Sfp inh 10.9%, TrxR1 inh 20.9%[57.1 µM] and IDH1 R132H inh -0.5%.
Screening N#C/C(=C\c1cccc(Cl)c1)C(=O)c1ccccc1 returned PLK1 PBD block 0.844µM*, VDR inh inconclusive, TrxR1 substrate 4.6%[57.1 µM], Sfp inh inconclusive, TrxR1 inh 11.2µM* and IDH1 R132H inh 19.3%.
`Cc1nc([N+](=O)[O-])cn1CC(O)c1ccc2c(c1)OCCO2` (stereo not drawn) gave TrxR1 substrate -3.1% and TrxR1 inh 11.9%.
For COc1ccc(/C=C/C(=O)Nc2nc(C)cc(C)n2)cc1OC the results were PLK1 PBD block 29.9µM*, VDR inh -18.6%, TrxR1 substrate 36.7%, Sfp inh 9.1%, TrxR1 inh -8.2% and IDH1 R132H inh 0.2%.
O=C(c1ccccc1)N1CCCC(C(=O)N2CCN(c3ccccc3)CC2)C1 (stereo not drawn) was read as PLK1 PBD block 26.7µM*, VDR inh inconclusive, TrxR1 substrate 4.4%[57.1 µM], Sfp inh 21.3%, TrxR1 inh 4.5%[57.1 µM] and IDH1 R132H inh 8.6%.
For Cc1c(C(=O)N2CCCCCC2)c(S(=O)(=O)NCc2ccccc2)c(C)n1C the results were VDR inh 2.6%, TrxR1 substrate -3.6%[57.1 µM], TrxR1 inh 2.6%[57.1 µM] and IDH1 R132H inh -11.7%.
Screening CCc1nc(SCC(=O)c2cccc([N+](=O)[O-])c2)n[nH]1 returned PLK1 PBD block -3.0%, VDR inh 50.1µM*, TrxR1 substrate -6.5%, Sfp inh inconclusive, TrxR1 inh inconclusive and IDH1 R132H inh 3.1%.
For CCOC(=O)[C@]12Cc3c(cc(OC)c(OC)c3OC)[C@H]1N(Cc1ccccc1)C(=O)c1cc(OC)ccc12 the results were PLK1 PBD block 7.52µM*.
Screening COC/C=C/C1=CC2=CC(=O)C(C)(OC(=O)c3cnc4ccccc4n3)C(=O)C2=CN1c1ccc(CO)cc1 (stereo not drawn) returned Sfp inh 56.2µM*!.
`Cc1ccc(S(=O)(=O)NN2C(=O)/C(=C/c3cccn3C)SC2=S)cc1` gave Sfp inh -17.3%.
Screening O=C(N/N=C/c1ccc([N+](=O)[O-])o1)c1ccc(O)cc1 returned PLK1 PBD block -3.6%, VDR inh -4.7%, TrxR1 substrate -2.5%, Sfp inh -20.5%, TrxR1 inh 20µM* and IDH1 R132H inh 12.6%.
Screening CCOC(=O)c1sc(NC(C)=O)nc1C returned PLK1 PBD block 26.7µM*, VDR inh -25.4%, TrxR1 substrate 5.0%, Sfp inh 56.2µM*, TrxR1 inh 12.0% and IDH1 R132H inh 15.5%.
For CCOC(=O)C1(Cc2cccc(OC)c2)CCN(Cc2ccccc2)CC1 the results were PLK1 PBD block -4.3%, VDR inh 1.3%, TrxR1 substrate 7.2%[57.1 µM], Sfp inh -2.3%, TrxR1 inh 7.4%[57.1 µM] and IDH1 R132H inh 4.3%.
Screening CCCC1([C@H](O)C/C=C/[C@H]2[C@H](O)CC(=O)[C@@H]2CCCCCCC(=O)OC)CCC1 returned VDR inh -22.9% and Sfp inh -14.3%.
Screening COc1ccccc1-c1cc(Nc2ccn[nH]2)ncn1 returned VDR inh 44.7µM* and Sfp inh 7.4%.

From PubChem
